{"source": "PubChem BioAssay (NCATS)", "note": "Inconclusive results are not listed. Calls of active or inactive are those of the source. Calls follow the shape of the full dose curve.", "data": [{"test": "S16 Schwann cell PMP22 intronic element beta-lactamase assay (AID 624044); also: nearly all actives have a fitted effect of over 15% in size", "details": "S16 rat Schwann cells, PMP22 element beta-lactamase FRET, 24 h; series mostly up to 38.3 µM", "method_in_brief": "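Rat S16 Schwann cells with beta-Lac driven by a PMP22 intronic element, compound-treated 24 h at 37 °C. LiveBLAzer FRET B/G read: 460 nm normalized to potassium clavulanate vs DMSO; 535 nm FRET as viability; concentration-effect curves classified.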", "values": [{"compound": "CCOC(=O)c1cccnc1", "outcome": "inactive"}, {"compound": "CN1CCCN=C1COC(=O)C(O)(c1ccccc1)C1CCCCC1", "note": "(centres undefined)", "outcome": "inactive"}, {"compound": "CCc1nnc(NS(=O)(=O)c2ccc(N)cc2)s1", "outcome": "inactive"}, {"compound": "Cc1ccc(S(=O)(=O)NC(=O)NC2CCCCCCC2)cc1", "outcome": "inactive"}, {"compound": "COc1ccc2cc(CCC(C)=O)ccc2c1", "outcome": "inactive"}, {"compound": "OCc1ccc(Cl)cc1Cl", "outcome": "inactive"}, {"compound": "CCN(CC)CC1CCCCN1CC(=O)N1c2ccccc2C(=O)Nc2cccnc21", "note": "(centres undefined)", "outcome": "inactive"}, {"compound": "CCOc1cc(NC(C)=O)ccc1C(=O)OC", "outcome": "inactive"}, {"compound": "CCN(CC)S(=O)(=O)c1ccc(C(=O)O)cc1", "outcome": "inactive"}, {"compound": "CCCCCCCCCCCCCCCCC(C(=O)O)C(O)(CC(=O)O)C(=O)O", "note": "(centres undefined)", "outcome": "inactive"}, {"compound": "CC(=O)SC[C@@H](Cc1ccccc1)C(=O)NCC(=O)OCc1ccccc1", "outcome": "inactive"}, {"compound": "NCc1ccc(S(N)(=O)=O)cc1", "outcome": "inactive"}, {"compound": "CCCOC(=O)c1ccc(N)cc1", "outcome": "inactive"}, {"compound": "Cc1cc(OI)c(C(C)C)cc1-c1cc(C(C)C)c(OI)cc1C", "outcome": "inactive"}]}]}
